Assay [1] concerns Zika virus NS2B-NS3 protease (linked construct). Kind of assay: Confirmatory screen NINDS AMC qHTS for Zika virus inhibitors (AID 1347152). Also: potency is read from the fitted curve at half-maximal effect; nearly all actives have a fitted effect of over 70% in size. The gist of the method:
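In this dose-response qHTS, AMC release from 10 microM Bz-Nle-KRR-AMC by 1 nM linked protease is measured over 15 minutes (about 20% conversion) at pH 8.0. Percent inhibition is fitted to a 4-parameter Hill curve.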
In general terms: Quantitative high-throughput screening tests each substance at several concentrations.

The nature of assay [2]: Confirmatory screen GU Rhodamine qHTS for Zika virus inhibitors qHTS (AID 1347157). Also: potency is read from the fitted curve at half-maximal effect; nearly all actives have a fitted effect of over 70% in size. The method, boiled down: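 Unlinked NS2B/NS3, 25 nM; Rhod110 peptide, 1.5 microM; compounds, up to 114 microM. Reaction run 15 min at RT in 10 mM Tris-HCl pH 8.0, 0.01% Tween 20; kinetic fluorescence change fitted with a 4-parameter Hill model.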
Assay [3] deals with Zika virus NS2B-NS3 protease (unlinked complex). Kind of assay: Primary screen GU Rhodamine qHTS for Zika virus inhibitors: Unlinked NS2B-NS3 protease assay (AID 1347159). Also: nearly all actives have a fitted effect of over 60% in size. Also: potency is read from the fitted curve at half-maximal effect. The gist of the method:
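In dose–response format, inhibition of unlinked protease (25 nM) was measured with 1.5 microM bis-peptide Rhodamine110 substrate. Aprotinin served as the intraplate control.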

For assay [4], the system named is Zika virus NS2B-NS3 protease (linked construct). The assay can be described thus: Primary screen NINDS Rhodamine qHTS for Zika virus inhibitors (AID 1347160). Also: nearly all actives have a fitted effect of over 55% in size. Also: potency is read from the fitted curve at half-maximal effect. The method, boiled down: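 Each compound, titrated, sat 15 min with 25 nM linked protease before 1.5 microM Rhodamine110 substrate went in. Fluorescence gain over the next 15 min, in pH 8.0 Tris with Tween 20, gave Hill-fitted curves.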

The nature of assay [5]: Confirmatory screen NINDS Rhodamine qHTS for Zika virus inhibitors (AID 1347161). Also: potency is read from the fitted curve at half-maximal effect; nearly all actives have a fitted effect of over 60% in size. The method, boiled down: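 Single-chain NS2B-NS3 protease, 25 nM, pH 8.0; compounds preincubated 15 min. Activity: Rhodamine110 release from 1.5 microM substrate over 15 min, room temperature, data fitted to 4-parameter Hill.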
Assay [6] deals with Zika virus NS2B-NS3 protease (linked). Kind of assay: 384 well plate NINDS AMC confirmatory qHTS for Zika virus inhibitors (AID 1347163). Also: nearly all actives have a fitted effect of over 50% in size. Also: potency is read from the fitted curve at half-maximal effect. The gist of the method: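 Enzyme (5, 30 or 60 nM final) first met test compounds for ~15 min. The AMC-tagged peptide Ac-VKTGKR-AMC followed at 30 microM. Fluorescence was then recorded at 25 min and scaled against no-enzyme and no-inhibitor wells.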

Assay [7] in a line: Vero cells viability qHTS for Zika virus inhibitors (AID 1347167). The gist of the method: (§1)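 To flag cytotoxic protease inhibitors, viability is measured by ATP-dependent luminescence (CellTiter Glo) after cells attached overnight receive compound for 24 to 48 hours in DMEM with 4% FBS.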
Assay [8] in a line: HepG2 cells viability qHTS for Zika virus inhibitors (AID 1347168). The gist of the method:
as §1

A short description of assay [9]: P-glycoprotein substrates identified in KB-8-5-11 adenocarcinoma cell line, qHTS therapeutic library screen (AID 1346987). Also: nearly all actives have a fitted effect of over 65% in size. The gist of the method: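 Human cervical adenocarcinoma KB-8-5-11 cells, selected in colchicine to over-express P-gp and assayed without it, were exposed for 72 h to titrated compounds. An ATP-based luminescent viability signal gave AC50.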
The test system of assay [10] is Zika virus NS2B-NS3 protease (unlinked complex). The assay can be described thus: Confirmatory screen GU AMC qHTS for Zika virus inhibitors (AID 1347153).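 Also: enzyme at 25 nM with substrate at 10 µM below its Km of 18.3 µM; potency is read from the fitted curve at half-maximal effect; nearly all actives have a fitted effect of over 70% in size.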 The method, boiled down: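 Unlinked NS2B-NS3 complex (25 nM) in 10 mM Tris-HCl pH 8.0, 0.01% Tween 20 preincubated 15 min with compound, then 10 microM Bz-Nle-KRR-AMC (Km 18.3 µM). Fluorescence change over 15 min, normalized, Hill-fitted.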

Structures are written as SMILES. Records with an inconclusive call do not appear. Active and inactive are the calls of the source. Calls follow the shape of the dose curve; as a rule, active = well fitted curve in the direction sought with a large enough effect; inconclusive = small, poorly fitted or top-dose-only effect, or another doubt; inactive = no such curve, though single readings can be large; an effect the other way counts as inactive or inconclusive.

Consider `COc1cc(Nc2nc3ccccc3nc2NS(=O)(=O)c2cccc(NC(=O)c3ccc(C)c(OC)c3)c2)cc(OC)c1`, for which the Potency is 13.9 µM (active) in [1]; 1.39 µM (active) in [2]; 3.55 µM (active) in [3]; 7.94 µM (active) in assay [4]; 1.97 µM (active) in assay [5]. Also, the Potency result in [6] is “inactive”. The compound was called inactive in assay [7] and in [8].

For `CN1C(=O)N(c2cc(Cl)cc(Cl)c2)C(=O)[C@@]1(C)Cc1ccc(Br)cc1`, the Potency entry in assay [3] and in assay [4] was “inactive” in each case.

On to `C[C@@H]1CC[C@]2(C(=O)O)CC[C@]3(C)C(=CCC4[C@@]5(C)C[C@@H](O)[C@H](O)[C@@](C)(CO)C5CC[C@]43C)C2[C@H]1C` (stereo partly drawn), for which the Potency entry in [9] and in [4] was “inactive” in each case.

For the compound `COc1cc(O)c(C(=O)O)c(CCc2ccccc2)c1`, the Potency result in assay [9] was “inactive”. The Potency in assay [4] was 22.4 µM (active).

For `C[C@]12CC[C@@H]3c4ccc(O)cc4CC[C@H]3[C@@H]1C[C@@H](O[C@@H]1O[C@H](C(=O)O)[C@@H](O)[C@H](O)[C@H]1O)[C@@H]2O`, the Potency entry in [9] and in [4] was “inactive” in each case.

Take `CCOc1ccc(-c2cc(NC(=O)c3c(F)cccc3F)c(C(=O)O)s2)cc1`: the Potency in assay [1] is 17.5 µM (active); in assay [10], 27.8 µM (active); in assay [2], 4.41 µM (active); in [4], 5.01 µM (active); in [5] it was 3.12 µM (active); in assay [6], 7.08 µM (active). Also, the compound was called inactive in [7] and in assay [8].

Regarding `CC(=O)OC/C(=C/C(=O)O)CC[C@@H]1C(C)=CC(=O)[C@@H]2C(C)(C)CCC[C@@]12C`, the Potency entry in assay [9] and in [4] was “inactive” each time.

As to `CC(C)[C@@H](C(=O)O)N1Cc2c(cc(O)c3c2O[C@]2(C3)[C@H](C)CCC3C(C)(C)[C@H](O)[C@H](O)C[C@@]32C)C1=O` (stereo partly drawn), the Potency entry in [9] is “inactive”. Moreover, the Potency in [4] is 7.94 µM (active).

(Values after PubChem BioAssay (NCATS).)
